The text below walks through data of PubChem BioAssay (Tox21).

Molecules are shown by their SMILES. Values joined by “and” are separate entries in the source; they are usually repeats but may differ in a detail not shown here. Equal entries are not always repeated. Results filed as inconclusive are left out. Active and inactive are the calls of the source. Unless noted, calls follow the shape of the dose curve; as a rule, active = well fitted curve in the direction sought with a large enough effect in the repeat runs; inconclusive = weak or mixed curves; inactive = no such curve, though single readings can be large; an effect the other way counts as inactive or inconclusive.

The nature of experiment [1]: qHTS assay for small molecules that induce genotoxicity in human embryonic kidney cells expressing luciferase-tagged ATAD5 (AID 651632). Also: nearly all actives have a fitted effect of over 15% in size. The method in brief: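 Reporter cells (HEK293T) express luciferase-tagged ATAD5, a protein that accumulates after DNA damage. Treat 16 hr at 37C/5% CO2, add Amplite, wait 30 min at RT, and read luminescence.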
Experiment [2] is described as follows: qHTS assay for small molecules that induce genotoxicity in human embryonic kidney cells expressing luciferase-tagged ATAD5 - cell viability (AID 651634; calls by dose curve; also: nearly all actives have a fitted effect of over 25% in size; also: potency is read from the fitted curve at half-maximal effect). The method in brief:
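Seeding of 2,000 HEK293T ATAD5-luciferase cells per well preceded pin-tool compound transfer. Plates sat 15.5 hr at 37C under 5% CO2, then fluorescence was read after 30 min with CellTiter-Fluor.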

Experiment [3] in a line: qHTS assay for small molecule disruptors of the mitochondrial membrane potential - cell viability (AID 720634; calls by dose curve;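 also: human HepG2 liver cancer cells; series mostly up to about 83 µM; nearly all actives have a fitted effect of over 20% in size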). The procedure, abridged:
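Measuring cytotoxicity alongside mitochondrial potential, the screen quantified ATP by luminescence in HepG2 cells after 1 hr compound incubation and a 30 min room-temperature CellTiter-Glo step.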

A short description of experiment [4]: qHTS assay to test for compound auto fluorescence at 590 nm (red) in HepG2 cells (AID 720674). The method in brief: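 HepG2 cells, 2,000 per well in MEM with 10% FBS, attached overnight at 37 C, then got 23 nL compound or DMSO. After 1 hr at 37 C, 5% CO2, red fluorescence was read at 540/590 nm against Rose Bengal sodium as reference.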
Experiment [5] in a line: qHTS assay to test for compound auto fluorescence at 535 nm (green) in HepG2 cells (AID 720675).
Experiment [6] in a line: qHTS assay to test for compound auto fluorescence at 460 nm (blue) in HEK293 cells (AID 720678). The procedure, abridged: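 HEK293, 2,000 cells/well, 10% dialyzed FBS; attach 4-5 hr 37C; pin compound or DMSO; o/n 37C/5% CO2; fluorescence 405/460 nm; triamterene-equivalent units.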
Experiment [7] can be described thus: qHTS assay to test for compound auto fluorescence at 590 nm (red) in HEK293 cells (AID 720679). The procedure, abridged: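 Intensity at 540nm excitation and 590nm emission is reported as Rose Bengal sodium-equivalent autofluorescence. Measurements followed overnight exposure (37C, 5% CO2) of HEK293 cells, 2,000 per well, to 23 nL compound.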
Experiment [8] can be described thus: qHTS assay for small molecule agonists of the p53 signaling pathway - cell viability (AID 651633; calls by dose curve; also: nearly all actives have a fitted effect of over 30% in size; also: potency is read from the fitted curve at half-maximal effect). The method in brief:
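p53RE-bla cells were treated with compound for 16 hours at 37 C. Cytotoxicity was then measured as CellTiter-Glo luminescence after 30 min at room temperature.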

The nature of experiment [9]: qHTS assay for small molecule disruptors of the mitochondrial membrane potential (AID 720635). Also: potency is read from the fitted curve at half-maximal effect. The procedure, abridged: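 HepG2 cells exposed to compound 1 hr at 37C, then Mito-MPS dye 30 min. Ratio read of aggregate (540/590 nm) versus monomer (490/535 nm) fluorescence.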

Consider `Cc1c(F)c(N2CCNC(C)C2)cc2c1c(=O)c(C(=O)O)cn2C1CC1` (configuration not stated), for which the Potency result in experiment [1], in [2], in experiment [3], in experiment [4], in [5] and in experiment [6] was “inactive” in each case. The Potency result in experiment [7] was “inactive”.

On to `Cc1c(C)c2c(c(C)c1OC(=O)c1cccnc1)CC[C@@](C)(CCC[C@H](C)CCC[C@H](C)CCCC(C)C)O2`, for which the Potency entry in experiment [1], in experiment [2], in experiment [3], in experiment [4], in [5] and in [6] was “inactive” throughout. Further, in experiment [7], the Potency entry was “inactive”.

For `O=C(Nc1ccc2c(O)c(N=Nc3ccc(N=Nc4ccc(S(=O)(=O)O)cc4)cc3)c(S(=O)(=O)O)cc2c1)c1ccccc1`, the Potency entry in experiment [1], in [3], in [5], in experiment [6] and in [7] was “inactive” throughout. In [2], the Potency is 48.6 µM (active).

`CN1CCN(Cc2cc(-c3ccc4[nH]c(=O)oc4c3)co2)[C@@H](c2ccc(F)cc2)C1`: the Potency result in [1], in experiment [8], in experiment [3], in [4], in experiment [5] and in [6] was “inactive” each time. Besides, the Potency entry in experiment [7] was “inactive”. Also, the Potency in experiment [9] is 14.8 µM (active).

Consider `CN1CCN2c3ccccc3Cc3ccccc3C2C1` (configuration not stated), for which the Potency result in [1], in experiment [2], in experiment [3], in [4], in experiment [6] and in [7] was “inactive” throughout.

For `O=C1CCc2ccc(OCCCCN3CCN(c4cccc(Cl)c4Cl)CC3)cc2N1`, the Potency in [8] is 23.7 µM (active). Also, the Potency entry in [2], in [5] and in experiment [6] was “inactive” throughout.

Regarding `C#C[C@]1(O)CC[C@H]2[C@@H]3[C@H](C)CC4=C(CCC(=O)C4)[C@H]3CC[C@@]21C`, the Potency entry in experiment [1], in experiment [2], in experiment [3], in experiment [6] and in experiment [7] was “inactive” throughout.

On to `CC(C)(C)c1ccc(C(O)CCCN2CCC(C(O)(c3ccccc3)c3ccccc3)CC2)cc1` (configuration not stated), for which the Potency entry in experiment [1], in [3], in experiment [5], in experiment [6] and in experiment [7] was “inactive” each time. In [8], the Potency was 29.8 µM (active) and 18.8 µM (active).

On to `O=C1NC(=O)[C@@H]2CC=CC[C@H]12`, for which the Potency entry in experiment [8], in [2], in experiment [3], in experiment [9], in [4] and in experiment [5] was “inactive” each time. In addition, the Potency entry in experiment [6] and in experiment [7] was “inactive” throughout.

Regarding `Nc1ccc(Oc2ccc(Cl)cc2)cc1`, the Potency result in experiment [1], in [8], in experiment [2], in [4], in [6] and in experiment [7] was “inactive” each time.

For `COC(=O)C1=C(C)NC(C)=C(C(=O)OCCN2CCN(C(c3ccccc3)c3ccccc3)CC2)C1c1cccc([N+](=O)[O-])c1` (configuration not stated), the Potency entry in experiment [1], in experiment [4], in [5] and in experiment [6] was “inactive” each time. The Potency in [2] is 11.9 µM (active); in experiment [9] it was 10.6 µM (active).

Turning to `CCCCCCCCCCCCOCCOCCOCCOCCOCCOCCOCCOCCOCCO`, the Potency entry in experiment [1], in experiment [4], in experiment [5], in experiment [6] and in experiment [7] was “inactive” throughout. In addition, the Potency in experiment [8] is 26.6 µM (active); in experiment [9] it was 19.7 µM (active).

For `CCC(C)[O-].CCC(C)[O-].CCOC(=O)/C=C(/C)[O-].[Al+3]`, the Potency result in [2], in experiment [3], in [9], in experiment [4], in experiment [5] and in experiment [6] was “inactive” in each case. Besides, the Potency entry in [7] is “inactive”.

For the compound `Cc1cc(-c2ccc(N=Nc3cc(S(=O)(=O)O)c4ccccc4c3N)c(C)c2)ccc1N=Nc1cc(S(=O)(=O)O)c2ccccc2c1N`, the Potency entry in experiment [1], in experiment [2], in experiment [3], in experiment [4], in experiment [5] and in experiment [6] was “inactive” in each case. The Potency result in experiment [7] is “inactive”. The Potency in experiment [9] was 12.3 µM (active).

In the case of `COC(=O)c1ccccc1OC`, the Potency entry in experiment [1], in experiment [2], in [3], in [9], in experiment [4] and in [5] was “inactive” throughout. For the same compound, the Potency entry in experiment [6] and in experiment [7] was “inactive” each time.

As to `COc1ccc2cc1Oc1ccc(cc1)C[C@H]1c3c(cc4c(c3Oc3cc5c(cc3OC)CCN(C)[C@@H]5C2)OCO4)CCN1C`, the Potency entry in experiment [1], in [3], in experiment [5], in experiment [6] and in experiment [7] was “inactive” in each case. Moreover, the Potency in experiment [2] was 29.8 µM (active).

On to `O=C1CCc2cc(OCCCCc3nnnn3C3CCCCC3)ccc2N1`, for which the Potency entry in experiment [1], in experiment [2], in [4], in experiment [5], in experiment [6] and in experiment [7] was “inactive” throughout.

For the compound `Nc1nc(-c2ccccc2)cs1`, the Potency result in experiment [2], in experiment [3], in experiment [4], in experiment [5], in experiment [6] and in experiment [7] was “inactive” each time.

`CCC(C)n1ncn(-c2ccc(N3CCN(c4ccc(OC[C@H]5CO[C@](Cn6cncn6)(c6ccc(Cl)cc6Cl)O5)cc4)CC3)cc2)c1=O` (some centres not stated): the Potency entry in experiment [1], in [3], in experiment [5], in [6] and in [7] was “inactive” each time.

In the case of `CC(=O)[C@H]1CC[C@H]2[C@@H]3CCC4=CC(=O)CC[C@]4(C)[C@H]3CC[C@]12C`, the Potency result in experiment [1], in experiment [2], in experiment [3], in experiment [5], in [6] and in experiment [7] was “inactive” throughout. Also, the Potency in [9] is 19.3 µM (active).

In the case of `Oc1cc(Cl)cc(Cl)c1Cl`, the Potency in [9] is 4.97 µM (active). Moreover, the Potency entry in experiment [4], in experiment [6] and in experiment [7] was “inactive” in each case.

`Cc1ccc(O)c(N)c1`: the Potency result in [3], in experiment [4], in [5], in experiment [6] and in experiment [7] was “inactive” in each case.

In the case of `Cc1ccc(O)c(O)c1`, the Potency entry in experiment [1], in [2], in experiment [3], in [4], in experiment [5] and in [6] was “inactive” each time. Besides, in experiment [7], the Potency entry was “inactive”.

Turning to `O=c1oc2cc(O)ccc2c2oc3cc(O)ccc3c12`, the Potency result in [8], in experiment [2], in [3], in experiment [4], in experiment [5] and in [7] was “inactive” each time. Besides, in experiment [9], the Potency is 58.6 µM (active).

As for `COc1cccc2c1C(=O)c1c(O)c3c(c(O)c1C2=O)C[C@@](O)(C(C)=O)C[C@@H]3O[C@H]1C[C@H](N)[C@H](O)[C@H](C)O1`, the Potency is 9.44 µM (active) and 30.8 µM (active) in experiment [2]; 1.5 µM (active) and 4.35 µM (active) in [9]. The Potency result in experiment [3], in [6] and in [7] was “inactive” throughout.

`CN1CCC[C@@H]1CCO[C@](C)(c1ccccc1)c1ccc(Cl)cc1`: the Potency result in experiment [8], in [2], in experiment [3], in experiment [4], in [6] and in [7] was “inactive” each time.

As for `Oc1ccccc1O`, the Potency entry in [1], in experiment [2], in experiment [3], in [9], in experiment [4] and in experiment [5] was “inactive” throughout. Also, the Potency result in [6] is “inactive”.

Consider `CCOC(=O)c1ccc(C2CCC(NC[C@H](O)COc3ccc(O)c(NS(C)(=O)=O)c3)CC2)cc1` (some centres not stated), for which the Potency result in [1], in experiment [2], in experiment [3], in experiment [4], in [5] and in experiment [6] was “inactive” in each case. The Potency result in [7] was “inactive”.
